# Shiga inhibitor = inhibitors of Shiga toxin in Vero cells; inhibition, % at 38.7 µM; 290,000 compounds, 9.2% hits; Vero cells, Shiga toxin protein synthesis inhibition reporter; AID 2315; in the data active = inhibition mostly above about 28%, no sharp cut-off; inactive = mostly below about 43%; note: 0% is about no effect
# Pf growth 96h = P. falciparum growth inhibition at 96 hours | 320,000 compounds, 6.9% hits | P. falciparum luciferase reporter growth, 96 h | AID 504834 | Potency, µM (series often up to 28.7 µM), inactives show at the top dose activity change, negative = inhibition, most hits filed as inhibitors; note: potency is the fitted concentration of half-maximal effect; % is set by controls: 0 for no effect and ±100 for the full control effect
#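 Infected RBCs, 2% Hct / 0.05% parasitemia final; luciferase-reporter P. falciparum; cpd 96 h, 37 C, 5% CO2; luciferase detection reagent; luminescence.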
# Giardia FBPA inh = inhibitors of Giardia lamblia fructose-1,6-bisphosphate aldolase; A8B2U2; purified Giardia FBPA; Potency, µM (top dose mostly 59.6 µM), for the others: top-dose activity, negative = inhibition, usual class: inhibitors; 290,000 compounds, 0.71% hits; note: potency is the fitted concentration of half-maximal effect; % is set by controls: 0 for no effect and ±100 for the full control effect; nearly all actives have a fitted effect of over 55% in size
# Target sequence (A8B2U2 whole entry, looked up): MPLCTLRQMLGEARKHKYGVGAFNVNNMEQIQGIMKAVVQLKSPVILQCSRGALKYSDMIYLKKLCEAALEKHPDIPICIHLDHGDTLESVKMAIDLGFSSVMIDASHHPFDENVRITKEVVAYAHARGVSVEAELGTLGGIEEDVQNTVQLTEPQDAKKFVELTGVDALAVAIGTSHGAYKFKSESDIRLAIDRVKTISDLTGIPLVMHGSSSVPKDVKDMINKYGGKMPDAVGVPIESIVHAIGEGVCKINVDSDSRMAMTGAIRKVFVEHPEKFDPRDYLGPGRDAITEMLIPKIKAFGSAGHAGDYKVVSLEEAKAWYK
#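 Giardia FBPA (40 nM reagent) was preincubated 10 min at RT with compound (up to 57.5 uM final), then substrate plus GAPDH/TPI/NAD/arsenate coupling system with diaphorase/resazurin was added; resorufin fluorescence (525/598 nm) was read after 20 min.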
# Pf growth 48h = inhibits P. falciparum growth in the first generation, 48 h | P. falciparum luciferase growth in erythrocytes, 48 h | Potency, µM (titrated, usually from 28.7 µM), without a hit: at the top dose activity change, negative = inhibition, actives largely listed as inhibitors | 310,000 compounds, 5.9% hits | AID 504832; note: potency is the fitted concentration of half-maximal effect; % is set by controls: 0 for no effect and ±100 for the full control effect
#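 Growth was read as firefly luciferase luminescence after a 48 h, 37 C, 5% CO2 exposure of compounds to reporter-bearing P. falciparum cultures (0.1% parasitemia, 2% hematocrit final) in Albumax-supplemented RPMI 1640.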
# CHX counter-1 = affects cycloheximide protein synthesis inhibition readout, counter-screen; cell reporter, cycloheximide protein synthesis inhibition counterscreen; max response, %; 300,000 compounds, 12% hits; in the data active = max response mostly above about 13%, no sharp cut-off; inactive = mostly below about 14%; note: read at 38.3 µM for the half of the compounds with a filed dose; 0% is about no effect
# NS1 inh = inhibitors of influenza NS1 protein function | Potency, µM (highest dose often 46.1 µM), for inactives: at the highest dose activity, positive = more growth | 270,000 compounds, 0.4% hits; calls by dose curve; note: potency is the fitted concentration of half-maximal effect; actives are rising curves; nearly all actives have a fitted effect of over 50% in size
#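 Read-out: OD600 growth recovery of NS1-expressing budding yeast. Cells grown overnight at 30C in -URA glucose medium, washed, resuspended and diluted 1:100 in 2% galactose assay medium, pH 6.0. Same strain lacking NS1 served as positive control.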
# CHX counter-2 = affects protein synthesis reporter in cycloheximide counter-screen. Potency, µM (titrated, usually from 38.3 µM), for the others: at the top dose activity (activation), usual class: activators. shares compounds with Shiga inhibitor. 510 compounds, 3% hits. Cycloheximide counterscreen, protein synthesis reporter, Shiga toxin assay; calls by dose curve; note: potency is the fitted concentration of half-maximal effect; 0% is about no effect
# Numbers without * were called inactive; i = inactive; u = inconclusive; x = not tested or not shown; + = active, no number; [ ] = remark or other dose. Rows were chosen to be rich in hits. Some 21% of all compounds tested hit in one or more screens of this group. Unless noted, calls come from the whole dose curve; as a rule, active = well fitted curve in the direction sought with a large enough effect; inconclusive = small, poorly fitted or top-dose-only effect, or another doubt; inactive = no such curve, though single readings can be large; an effect the other way counts as inactive or inconclusive.
SMILES,Shiga inhibitor,Pf growth 96h,Giardia FBPA inh,Pf growth 48h,CHX counter-1,NS1 inh,CHX counter-2
O=C(Nc1ccccc1)c1ccc(S(=O)(=O)N2CCOCC2)cc1,53*,x,7%,3%,5,-2%,4%
COc1cccc(C(=O)NNC(=O)C2CC(C)=C(C)CC2C(=O)O)c1 (stereo unspecified),37*,-1%,5%,11%,2,13%,-1%
CC(=O)Oc1ccc2c3c(c(=O)oc2c1C)CCCC3,-13,0%,6%,3%,7,-3%,x
CN1CCN(Cc2ccc(N)cc2)CC1,27*,56%,-2%,69%,8,1%,1%
O=S(=O)(c1ccc2ccccc2c1)N1CCN(S(=O)(=O)c2ccc3ccccc3c2)CC1,x,x,x,x,x,-3%,x
CCCCCC(=O)NC(=S)Nc1ccc(N2CCCCC2)c(Cl)c1,-25,u,4%,u,-6,-1%,x
CN(C)c1ccc(-c2cncnc2NCc2ccccc2)cc1,x,x,1%,x,x,x,x
COc1ccc(N2CCN(Cc3nc4c(c(=O)[nH]c(=O)n4C)n3CC(C)=O)CC2)cc1,30*,7%,-5%,-6%,-2,1%,-1%
COc1ccc(-c2cn3c(C)c(C(=O)NC(C)C)sc3n2)cc1,53*,-1%,0%,10%,8,0%,3%
Cc1ccc(-c2c(C(=O)O)c3ccccc3[nH]c2=O)cc1,-9,54%,-3%,3%,-6,2%,x
CSc1ccc(/C=C/C(=O)N2CCN(c3ccccn3)CC2)cc1,32*,4%,x,30%,12,-3%,-2%
Cn1c(CN2CCCCC2)nc2cc(NC(=O)c3ccc(Cl)cc3)ccc21,27*,-7%,7%,u,2,-14%,6%
COc1ccc(S(=O)(=O)N2CCN(C)CC2)cc1C,-21,u,-3%,x,-7,u,x
Cc1cc2[nH]c3ccccc3c2cn1,20,u,2%,u,2,14%,x
CC(=O)Nc1ccccc1,x,u,1%,-4%,x,x,x
O=C(O)c1ccc(COc2ccc(/C=N/NC(=O)c3cccs3)cc2)cc1,113,91%,17%,42%,73,-3%,x
Cc1oc(-c2cccc(Cl)c2)nc1CN(C)C1CCOC1 (stereo unspecified),-8,-3%,8%,-17%,-3,-7%,x
COCCCNC(=O)c1cn(C)c(=O)c2c1c1ccccc1n2C,33*,17%,-10%,58%,-1,1%,1%
CC(C)c1ccc(NC(=O)N2CCCC2C(=O)Nc2ccc(-n3cnnn3)cc2)cc1 (stereo unspecified),29*,8%,-6%,12%,14,-3%,2%
O=C(CC1CC2CCC1C2)NCCc1ccc(Cl)cc1 (stereo unspecified),49*,45%,6%,26%,16,-23%,2%
Cc1cccc(NC(=O)CCN2C(=O)c3ccccc3S2(=O)=O)c1C,17*,0%,0%,50%,-1,5%,3%
O=C(Cn1c(=O)oc2cccnc21)Nc1ccccc1Oc1ccc(Cl)cc1Cl,-11,0%,0%,3%,-3,0%,x
Cc1ccc(N/C(C(Cl)=C(Cl)Cl)=C(/Cl)[N+](=O)[O-])c(C)c1,23*,u,-19%,u,9,-86%,-2%
O=C(O)c1ccccc1C(=O)Nc1ccc(-n2nccc2C(F)(F)F)cc1,31*,7%,5%,12%,9,4%,-4%
Cc1ccc(-c2ccc(SCC(=O)NCC3CCCO3)nn2)cc1 (stereo unspecified),36,26%,-2%,73%,16,x,x
SMILES,Shiga inhibitor,Pf growth 96h,Giardia FBPA inh,Pf growth 48h,CHX counter-1,NS1 inh,CHX counter-2
CCC(C)(O)c1[nH]c2ccc(C(F)(F)F)cc2c1C (stereo unspecified),18*,19%,0%,-26%,-3,-56%,1%
O=C(O)c1cc(S(=O)(=O)Nc2ccc(OCc3ccccc3)cc2)ccc1Br,40*,41%,18%,21%,10,28%,u
CC(=O)c1sc(-c2ccccn2)nc1C,32*,u,1%,5%,14,x,3%
COc1ccc(OCC(=O)N2CCc3ccccc3C2)cc1,x,u,-8%,0%,8,-16%,x
Cc1c(Cl)cccc1NC(=O)CCC(=O)N/N=C/c1ccc[nH]1,12,u,-21%,10%,1,8%,x
COc1ccc(-c2cn3c(C)c(C(=O)N4CCN(c5ccc(F)cc5)CC4)sc3n2)cc1,-8,47%,1%,x,-4,9%,x
C=C1C(O)C2OC3(CCC(/C=C/C(C)C4CC(C)=CC5(OC(CC(C)(O)C(=O)O)CCC5O)O4)O3)CCC2OC1C(O)CC(C)C1OC2(CCCCO2)CCC1C (stereo unspecified),+,x,1%[2.35 µM],x,-3,x,3%
O=C(NCCc1ccc(Cl)cc1Cl)c1cncc(Br)c1,1,1%,-5%,1%,-3,-12%,x
Cc1ccc(NC(=O)c2cccc(N3C(=O)C4C5C=CC(C5)C4C3=O)c2)cc1C (stereo unspecified),18*,12µM*,x,-21%,6,-4%,3%
CCOc1ccc(OCCCC(=O)ON=C(N)c2ccccc2C)cc1,x,-22%,x,-20%,x,x,x
NCc1ccc(C(=O)O)cc1,x,x,x,x,x,0%,x
Cn1cccc1C(=O)N1CCC2(CC1)CN(c1ccncc1)C2,x,x,0%,x,x,x,x
O=C(c1ccc(N2CCOCC2)nc1)N1CCOCC1,58*,8%,-2%,22%,1,-9%,5%
COc1ccc2c(c1)c1c(c(=O)n(-c3ccc(OC)c(OC)c3)c(=O)n1Cc1ccccc1C)n2C,-5,x,x,x,-3,x,x
O=C(/C=C/c1ccc(S(=O)(=O)NCc2ccco2)cc1)N1CCN(c2ccccc2)CC1,66*,3.7µM*,-4%,u,4,x,5%
CSc1nc(C(C)C)ccc1CNC(=O)CC(C)c1ccccc1 (stereo unspecified),-9,15%,5%,u,-1,-3%,x
COc1ccc(CC(=O)NC(C)c2nnc(SCC(=O)Nc3nc(C)cs3)n2C)cc1 (stereo unspecified),30*,47%,2%,-16%,0,-6%,-1%
CN(C(=S)NC(=O)Cc1ccccc1)c1ccccc1,12,5%,-19%,10%,11,2%,x
CC(C)CCn1c(SCC(=O)Nc2ccccc2C(F)(F)F)nc2nccnc2c1=O,-7,u,x,u,-5,2%,x
